Consider three molecules from the supplement of paper PMC9694430.

SMILES strings stand for the structures.

Holding throughout (experiment): thermal shift delta Tm vs DMSO control; higher = stronger stabilization (binding)
Common to all, as to settings: 12.5 µM; protein concentration 2 µM

In assay [1] the test system is LOC_OS01G57100-cb003. The method, boiled down: (§1)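 Heating from 25°C to 95°C at 0.05°C/s, fluorescence was recorded for 19.5 μl wells of 2 μM E. coli-expressed, purified rice kinase domain in 100 mM potassium phosphate pH 7.5, 150 mM NaCl, 10% glycerol and 5 × SYPRO Orange with compound in DMSO. Boltzmann fits gave melting temperatures for this differential scanning fluorimetry assay. The shift reported is the mean of three replicates against the DMSO-only protein.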

For assay [2], the system named is LOC_OS01G60330-cb001. Put shortly:
as §1

Assay [3] concerns LOC_OS01G60700-cb002. The method, boiled down:
as §1

Assay [4] has as its system LOC_OS01G63280-cb003. Put shortly:
as §1

For assay [5], the system named is LOC_OS01G67340-cb003. Put shortly:
as §1

The test system of assay [6] is LOC_OS01G70970-cb002. The method, boiled down:
as §1

The test system of assay [7] is LOC_OS02G07810-cb001. Put shortly:
as §1

Assay [8] relates to LOC_OS02G08530-cb003. Put shortly:
as §1

For assay [9], the system named is LOC_OS02G14120-cb001. The method, boiled down:
as §1

Assay [10] relates to LOC_OS02G17970-cb001. Put shortly:
as §1

In assay [11] the test system is LOC_OS02G45750-cb003. The method, boiled down:
as §1

In assay [12] the test system is LOC_OS02G54510-cb004. The method, boiled down:
as §1

For assay [13], the system named is LOC_OS03G04050-cb001. Put shortly:
as §1

The subject of assay [14] is LOC_OS03G12390-cb001. Put shortly:
as §1

The subject of assay [15] is LOC_OS03G27990-cb004. Put shortly: as §1
In assay [16] the test system is LOC_OS03G50450-cb001. The method, boiled down:
as §1

Assay [17] has as its system LOC_OS03G50810-cb003. Put shortly:
as §1

The subject of assay [18] is LOC_OS04G35114-cb001. The method, boiled down:
as §1

In assay [19] the test system is T1, LOC_OS04G38480-cb003.
T1 sequence (whole entry): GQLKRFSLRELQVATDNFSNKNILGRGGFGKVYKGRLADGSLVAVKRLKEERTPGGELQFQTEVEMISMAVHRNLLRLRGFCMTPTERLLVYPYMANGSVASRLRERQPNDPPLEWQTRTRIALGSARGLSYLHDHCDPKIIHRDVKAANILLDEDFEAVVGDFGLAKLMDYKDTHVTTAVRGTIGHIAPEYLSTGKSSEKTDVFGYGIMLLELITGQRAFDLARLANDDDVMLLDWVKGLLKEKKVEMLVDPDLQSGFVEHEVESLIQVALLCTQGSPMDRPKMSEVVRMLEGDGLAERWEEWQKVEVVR
Put shortly:
as §1

Assay [20] concerns T2, LOC_OS04G41100-cb001.
T2 sequence (whole entry): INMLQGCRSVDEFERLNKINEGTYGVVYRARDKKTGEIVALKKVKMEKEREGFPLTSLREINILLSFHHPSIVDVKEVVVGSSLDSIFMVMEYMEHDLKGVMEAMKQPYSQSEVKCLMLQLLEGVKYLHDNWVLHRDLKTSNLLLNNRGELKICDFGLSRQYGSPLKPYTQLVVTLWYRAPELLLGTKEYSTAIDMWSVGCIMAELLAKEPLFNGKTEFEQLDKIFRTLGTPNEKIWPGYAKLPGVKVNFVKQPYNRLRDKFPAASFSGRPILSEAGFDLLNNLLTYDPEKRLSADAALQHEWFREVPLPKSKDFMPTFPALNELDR
The method, boiled down:
as §1
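Note: purified Escherichia coli-expressed rice kinase domain construct.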

As to `CS(=O)(=O)c1cccc(CNc2nc(Nc3ccc4c(c3)CCC(=O)N4)ncc2C(F)(F)F)c1`, the “thermal shift delta Tm” value in assay [1] is 1.78 °C; in [2] it was 4.37 °C; in [3], 0.7 °C; in [4], 1.3 °C; in assay [5], 1.2 °C; in assay [6] it was 6.42 °C. Moreover, the “thermal shift delta Tm” value in [7] was determined as 1.43 °C; in assay [8], 2.07 °C; in [9], 5.48 °C; in assay [10] it was 0.72 °C; in assay [11] it was 10.4 °C; in assay [12], 1.28 °C. Moreover, the “thermal shift delta Tm” value stood at 0.17 °C in assay [13]; 5.43 °C in assay [14]; 1.28 °C in assay [15]; 3.56 °C in assay [16]; 4.21 °C in assay [17]; 3.71 °C in assay [18]. In addition, the results for the “thermal shift delta Tm” value in assay [19] and in assay [20] were 2.37 °C and 2.51 °C, respectively.
`Oc1cc(CNC(=S)/C=C/c2cc(O)c(O)c(Br)c2)cc(O)c1O`: the “thermal shift delta Tm” value in assay [1] was 7.83 °C; in [2], 17.7 °C; in assay [3], -0.76 °C; in [4], 20 °C; in assay [5], 0.53 °C; in assay [6] it was 0.97 °C. The “thermal shift delta Tm” value in assay [7] is 4.09 °C; in assay [8], -1.06 °C; in assay [9], -0.83 °C; in assay [10], 7.15 °C; in [11], 0.11 °C; in assay [12] it was -0.88 °C. Further, the “thermal shift delta Tm” value was 0.71 °C in assay [13]; 0.57 °C in assay [14]; 0.49 °C in [15]; 0.42 °C in assay [16]; 0.39 °C in assay [17]; -1.08 °C in assay [18]. The entries for the “thermal shift delta Tm” value in assay [19] and in assay [20] were 0 °C and -0.03 °C, respectively.
On to `COc1ccc(S(=O)(=O)N(C(C)=O)c2ccccc2/C=C/c2cc[n+]([O-])cc2)cc1`, for which the “thermal shift delta Tm” value is 1.85 °C in [1]; 0.75 °C in [2]; 0.63 °C in assay [3]; 0.55 °C in [4]; -0.3 °C in assay [5]; 0.2 °C in assay [6]. The “thermal shift delta Tm” value was 1.33 °C in assay [7]; 0.62 °C in assay [8]; 2.16 °C in assay [9]; 1.01 °C in assay [10]; -0.35 °C in assay [11]; -0.24 °C in assay [12]. Further, the “thermal shift delta Tm” value in assay [13] is 0.19 °C; in [14], 0.13 °C; in assay [15], -0.03 °C; in assay [16], 0.17 °C; in assay [17], 0.09 °C; in [18], 0.01 °C. The “thermal shift delta Tm” value in [19] is 0.55 °C; in assay [20] it was 0.61 °C.
